Spn PMK inh – S. pneumoniae PMK inhibition | purified PMK, PK/LDH-coupled NADH absorbance 340 nm | inhibition, % at 10 µM | hit rate 0.49% among 65,000;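 active = top-ranked compounds by inhibition in the single 10 µM screen, taking a fixed number of the strongest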;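 also: 0% = full reaction with DMSO carrier and 100% = background rate without enzyme reaction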
A340 absorber – absorbance at 340 nm. fold change at 10 µM. compound absorbance at 340 nm, fold over control. 65,000 tested, under 10 active;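 active = at 10 µM dose, initial 340 nm absorbance at least 2 fold that of control wells; inactive = change under 2 fold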;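 also: initial absorbance extrapolated from kinetic A340 decline of NADH oxidation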
NADH coupling – inhibitors of enzymes used to reach an NAD/NADH endpoint. coupled PK/LDH NADH assays, four targets. IC50, µM (top dose mostly 10 µM), for the others: top-dose inhibition. hit rate 0.02% among 65,000. AID 774;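 active = single-dose screening hits from any of four coupled enzyme assays that gave an IC50 when retested across doses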;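 also: the DPM-DC format reads NADH fluorescence rather than 340 nm absorbance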
Fluor 339 460 – intrinsic fluorescence of library compounds, ex339/em460 – biochemical, MLSMR library, data from DPM-DC assay, artefact control, profiling panel | compound autofluorescence, ex339/em460 nm, NADH buffer; hits give high values; 1 = no-compound wells, NADH background | fluorescence fold increase at 10 µM | hit rate 5.5% among 65,000 | AID 709;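 active = at 10 µM, mean starting fluorescence two-fold or more over control wells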;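 also: signal is the first read of a kinetic run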
DPM-DC inhibit – inhibitors of Streptococcus pneumoniae diphosphomevalonate decarboxylase. hit rate 0.49% among 65,000. purified DPM-DC, PK/LDH coupled NADH fluorescence. AID 556. calls only at 10 µM;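 active = the 320 compounds with the highest percent inhibition in the single-dose primary screen, excluding strongly autofluorescent ones, cut at about 32% in these data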;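 also: kinetic rate of NADH fluorescence loss reporting ADP formed by the decarboxylase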
MK inhibit – blocks S. pneumoniae mevalonate kinase; purified MK, PK/LDH-coupled NADH absorbance 340 nm; inhibition, % at 10 µM; hit rate 0.48% among 65,000; AID 555;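 active = ranked among the strongest by inhibition in the single 10 µM screen, a fixed top-ranked set picked for dose follow-up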
Starred values were filed as active, the others as inactive; i = inactive; / = no result given; + = active, no number; [ ] = remark or other dose. Hits are enriched below; roughly 6.3% of the tested compounds scored in any of these assays.

SMILES	Spn PMK inh	A340 absorber	NADH coupling	Fluor 339 460	DPM-DC inhibit	MK inhibit
O=C(O)C1CC=CCC1C(=O)Nc1cccc(Cl)c1 (stereo not drawn)	0	1	1%	1.1	i	4
O=c1oc2ccccc2n1CCn1c2ccccc2c2nc3ccccc3nc21	9.0*	1	8%	1.5	i	10
N#Cc1c(N)c(C#N)c(-c2ccc(O)cc2)c2c1CCCC2	2	1	3%	2.9*	i	8
COc1cccc(-c2cn3nc(C)c(C)nc3n2)c1	13	1.1	12%	3.1*	i	10
CCCC(=O)Nc1ccc2c(c1)C(=O)N(CCC(=O)O)C2=O	8	1.1	9%	3.8*	/	10
COc1ccc(OC)c(NC(=O)CN2C(=O)c3ccccc3S2(=O)=O)c1	0	0.99	0%	1.1	i	1
Cc1ccc2c(c1)nnn2C1CCN(CC(=O)Nc2ccc3c(c2)OCCO3)CC1	11	0.98	4%	1.1	i	0
C=CCNc1oc(-c2cccc3ccccc23)nc1C#N	4	1	4%	2.9*	/	7
c1ccc(N2CCOCC2)c(Nc2nc3ccccc3n3cnnc23)c1	8	1.1	4%	1.2	i	0
COCc1nc(-c2ccc(-c3ccc(OC)cc3)nc2OC)no1	2	1.1	2%	2.1*	/	2
O=C(c1cc2c(s1)-c1ccccc1OC2)N1CCN(c2ccccn2)CC1	0	1.1	4%	2.1*	/	7
COc1ccc(-c2cn3cccnc3n2)cc1NC(=O)C1CC1	18	1.1	12%	3.2*	i	0
CN(C)c1ccc(CN2CCCCCC2)cc1	14	1	6%	1	i	3
CCCCn1c(CNC(C)=O)nc2ccccc21	5	1	2%	1.1	i	0
Cc1cc(NC(=O)COC(=O)C(Nc2ccc(C(F)(F)F)cc2Cl)C(C)C)no1 (stereo not drawn)	6	0.99	5%	1.1	i	8
Fc1ccccc1N1CCN(CCCNc2ccc3nncn3n2)CC1	6	1.1	5%	1.1	i	10
Cc1ccc(C2C(C#N)=C(N)Oc3nc(-c4ccccc4)[nH]c32)o1 (stereo not drawn)	10	1	5%	1.1	i	6
Cc1ccc2cc(C#N)c(NCc3ccco3)nc2c1	11	1	10%	3.8*	/	9
Cc1nnc(SCC(=O)Nc2ncc(Cc3ccc(F)cc3)s2)n1N	44*	1.1	34%	1.2	i	32
Cc1ccc(C(c2nnnn2CC2CCCO2)N2CCN(c3cccc(C)c3C)CC2)cc1 (stereo not drawn)	13	0.98	4%	1.1	i	0
CCS(=O)(=O)c1ccc(O)c(N2C(=O)C3C4C=CC(C4)C3C2=O)c1 (stereo not drawn)	8	1	4%	1.1	i	/
COCCCn1c(-c2ccccc2)nc2ccccc2c1=O	0	1	1%	1.1	i	2
CC(C)c1nc(NCC2CCCO2)c(C#N)c2c1COC(C)(C)C2 (stereo not drawn)	6	0.99	3%	2.4*	+[fluoresces]	2
Cc1ccc(C)c(OCCOCCN2CCOCC2)c1	0	1	0%	1.1	i	1
C=CCn1c(=NC(=O)C2CC2)sc2cc(NC(C)=O)ccc21	21	1.1	16%	2.1*	/	10
SMILES	Spn PMK inh	A340 absorber	NADH coupling	Fluor 339 460	DPM-DC inhibit	MK inhibit
O=C(c1ccccc1-c1nc2ccccc2[nH]1)N1CCCCC1	15	0.96	9%	1.1	i	12
Cc1ccc(S(=O)(=O)c2cc3c(=O)n4cccc(C)c4nc3n(CC3CCCO3)c2=N)cc1 (stereo not drawn)	6	1	10%	1.5	i	7
NS(=O)(=O)c1ccc(CCNC2CC(=O)N(CCc3ccccc3)C2=O)cc1 (stereo not drawn)	11	1	5%	1.1	i	3
Cc1cc(OCCOCCN2CCCC2)ccc1C(C)C	2	1.1	14%	1.1	i	41*
CCCC(=O)N(Cc1cc2cc(C)ccc2[nH]c1=O)c1ccccc1OC	3	1.1	2%	1.3	i	3
COCCN(CCOC)C(=O)c1cc2c(=O)n3ccccc3nc2s1	20	1.1	12%	4.9*	/	3
Cc1ccc(-n2c(CSc3nc(C)cc(C)n3)nnc2SCC(=O)NCc2ccco2)cc1	26*	0.96	11%	1.1	i	4
CN(Cc1c(F)cccc1Cl)c1ccc(S(=O)(=O)N2CCOCC2)cn1	10	1	8%	2.6*	i	0
Cc1ccc2cc3cc(C(=O)NCc4ccco4)oc3nc2c1	11	1.2	8%	4.6*	/	5
COc1ccc(CCNc2oc(COc3ccccc3F)nc2C#N)cc1	14	1	9%	1.2	i	2
CCOC(=O)c1sc2nc(NC(=O)C3CCCCC3)sc2c1C	3	1	4%	1.3	i	2
O=c1c2ccccc2nc(-c2ccccc2)n1CCN1CCOCC1	11	1	7%	1.1	i	10
CCC(C(=O)Nc1nnc(-c2ccco2)s1)c1ccccc1 (stereo not drawn)	10	1.1	4%	1.4	i	3
Nc1ccc(Cl)cc1/C(=N/O)c1ccccc1	0	1	3%	1	i	2
CCCCn1c(SCC(=O)N2CCN(c3ccccc3)CC2)nc2ccsc2c1=O	6	1	2%	1.1	i	0
CCN1C2=C(C(=O)CCC2)C(c2ccc(O)c(Br)c2)C2=C1CCCC2=O	4	1.1	5%	2.1*	/	6
Cc1ccc(-c2nnn(CC(=O)N(CC(=O)NCC3CCCO3)c3ccc(F)c(Cl)c3)n2)o1 (stereo not drawn)	44*	1.1	15%	1.1	i	0
CCOC(=O)CSc1nc2ccccc2c(=O)n1CC1CCCO1 (stereo not drawn)	11	1.1	4%	1.2	i	0
O=C(COC(=O)C1CCCCC1C(=O)N1CCc2ccccc21)NCc1ccco1 (stereo not drawn)	9	0.97	3%	1.1	i	0
Cc1ccc(-c2nc(NC(=O)CSc3nnc4scc(-c5ccccc5)n34)ns2)cc1	0	1	0%	1.1	i	1
COc1ccc(/C(O)=C2/C(=O)C(=O)N(CCCN(C)C)C2c2cccnc2)cc1 (stereo not drawn)	11	1	7%	1	i	10
CCCc1nc2oc3c(NCCOCCO)ncnc3c2c2c1COC(C)(C)C2	2	1	6%	3.6*	/	9
COc1ccc(-c2cc(C(N)=O)nc(N3CCCCCC3)n2)cc1	11	1.1	9%	3.5*	/	7
CCn1c2ccccc2c2cc(/C=N/n3cnnc3)ccc21	6	1.1	8%	5*	/	10
C/C=C(\C)CN1CCN(c2ccccc2F)CC1	0	1.1	17%	1.1	i	51*
